# Source: ChEMBL document CHEMBL3988442, “University of Dundee, Small-Polar-MMV Screening Library” (2021)
# Among all 48,000 compounds or so, about 13,000 (27%) showed an effect of 50% or more. Some of the results follow.
# Test system: Wolbachia pipientis
# Assay: Anti-Wolbachia Cell-Based Screen
# Type: functional
# Parameters: scale not given: in the data most compounds retested in dose-response had high values
# Details: 5 µM
row,Compound,Percent Effect [%]
1,CN(C)S(=O)(=O)NCc1cccnc1Oc1ccc(F)c(F)c1,-7.83
2,CC(C)OCCCNC(=O)CN1CCC(N2CCN(C)C2=O)CC1,-1.952
3,CC(C)(C)C(=O)NCCC(=O)N1CCC(Nc2cccnn2)CC1,101.9
4,COCCNC(=O)c1sc2ccccc2c1C1CCC(CN)CC1.Cl (stereo not drawn),140.8
5,CC(c1cccc(-c2ncc(C#N)c(N)n2)c1)N(C)C (stereo not drawn),111.9
6,COc1ccc2cccc(CC(=O)NCCc3n[nH]c(=O)[nH]3)c2c1,-7.606
7,CCCn1c(SCC(N)=O)nnc1-c1csc2c1CCCC2,99.65
8,CCOC(=O)[C@]12CCCN(Cc3nccs3)C[C@H]1CN(CC(C)C)C2.O=C(O)C(F)(F)F.O=C(O)C(F)(F)F,11.11
9,CC(C)N(CCNC(=O)c1[nH]nc2ccc(I)cc12)C(C)C,-4.489
10,Fc1ccc(CN2CCCC2Cn2cccn2)c2ncccc12 (stereo not drawn),-3.711
11,CC(C)C(C)NC(=O)CN1CCSCC1 (stereo not drawn),15.54
12,CCN1CCOC(CNCc2cccc(OCc3ccccn3)c2)C1 (stereo not drawn),99.3
13,Cc1ccc(F)c(OC2(C(=O)O)CCN(C(=O)C3CCCC3)CC2)c1,-29.08
14,CCc1nc(C2CCCN(C(=O)C3=NN(C(C)C)C(=O)CC3)C2)no1 (stereo not drawn),7.741
15,CN(CC(=O)NC(Cc1ccsc1)c1cccnc1)Cc1cccnc1.Cl (stereo not drawn),75.58
16,Cc1cnc(-c2nc(C3CCN(Cc4ccccc4C)CC3)no2)cn1,126.9
17,CCn1cc(CN2CCCn3nc(CNC(=O)N(C)C)cc3C2)cn1,15.22
18,Cc1ccccc1CCC1CCCN(Cc2c(C)[nH]c(=O)[nH]c2=O)C1 (stereo not drawn),11.3
19,Cc1ccc(F)cc1C(=O)OCC1CCCN1C(N)=O (stereo not drawn),7.06
20,CC(C)(CNC(=O)CSc1nnnn1C1CC1)c1ccccc1F,14.51
21,COCC(=O)N1CCCC2(CCN(Cc3cccc(C)n3)C2=O)C1.O=C(O)C(F)(F)F (stereo not drawn),-15.33
22,Cc1cc2c(N3CCCC(OCc4cccnc4)C3)ncnc2s1 (stereo not drawn),0.4664
23,Nc1cc(O)nc(CCNC(=O)CC[C@@H]2CCCN3CCCC[C@H]23)n1,-22.38
24,CCc1ncc2c(n1)CN(CC(=O)Nc1ccncc1)CC2,110.2
25,CC1COCCN1Cc1nc(-c2cccc(Br)c2)no1 (stereo not drawn),7.569
26,CCOc1nnc(CNC2CCCN(c3ccc(C)nn3)C2)s1 (stereo not drawn),6.809
27,CC(=O)c1cccc(OC(C)C(=O)Nc2cnn(CCN(C)C)c2)c1 (stereo not drawn),-1.957

row,Compound,Percent Effect [%]
1,COc1ccc([C@@H]2CN(c3cc(OC)ncn3)C[C@H]2N(C)C)cc1,11.08
2,CNC(=O)[C@@H]1C[C@H](N)CN1S(=O)(=O)c1cc(Cl)c(Cl)s1,-16.04
3,O=C1CC2(CCCCC2)C(=O)N1CC(O)COCc1ccccc1F (stereo not drawn),-27.41
4,O=C(NCc1nnc2n1CCC2)N(Cc1ccco1)C1CC1,0.3443
5,CCOCCOC(C)C(=O)Nc1ccc2ccn(CCN(C)C)c2c1 (stereo not drawn),3.941
6,Cc1cnn(CC2CCCN2C(=O)c2cnc(-c3ccco3)s2)c1 (stereo not drawn),107.8
7,COCc1noc(CN2CCC3(CC2)[C@H](O)C[C@@H]3OC)n1,101.4
8,CN(C)C(=O)[C@@]12CCO[C@@H]1CCN(Cc1ccc3c(c1)OCO3)C2.O=C(O)C(F)(F)F,104.9
9,Cc1ncsc1CNC(=O)CCN1CCN(c2ccccn2)CC1,-8.127
10,CCOc1ncnc2c1CCN(Cc1csc(C)n1)CC2.O=C(O)C(F)(F)F,7.701
11,CN(C)c1ccc(C(=O)N2CCCC2c2cnn(C)c2)cn1 (stereo not drawn),96.67
12,COc1ncccc1NC(=O)c1cccc(C)n1,-5.429
13,Cc1cc2n(n1)CC(CNCc1cnn(C)c1)CN2 (stereo not drawn),-3.792
14,Cc1ccc(C(=O)N2CCc3ncnc(C)c3CC2)cc1F,4.805
15,CS(=O)(=O)N1CCCC12CCCN(C(=O)c1ccc[nH]1)C2 (stereo not drawn),-4.016
16,Cc1cnc(NC(=O)c2ccc(C3CCCN3CC(C)C)s2)s1 (stereo not drawn),-4.424
17,Cc1c(Br)cccc1NC(=O)N(C)CCO,-1.587
18,O=c1ccc2c([nH]1)CCN(S(=O)(=O)c1ccc3c(c1)CCCC3)C2,-15.49
19,O=C(c1ncncc1Cl)N1CCC2(CCCC2)CC1,-11.62
20,O=C(CCNC(=O)c1ccoc1)Nc1ccc(F)cc1F,-4.684
21,Cc1cccc(CN2CCC3(CCCN(C(=O)N(C)C)C3)C2=O)n1.O=C(O)C(F)(F)F (stereo not drawn),-4.614
22,O=C(c1cncc(Br)c1)N1CCCc2ccc(F)cc21,6.203
23,Cc1ccc(NC2CCN(C(=O)c3ccnc(N(C)C)c3)CC2)nn1,106.8
24,COc1cc(N2C[C@@H](C)[C@](O)(C3CC3)C2)ncn1,-12.89
25,CC(C)[C@@H]1CN(S(=O)(=O)Cc2ccccc2)C[C@H]1NS(=O)(=O)N(C)C,-33.69
26,COc1c(CNCc2ccc(CN(C)C)cc2)c(C(C)C)nn1C,-2.323
